The campaign covered roughly 5,500 compounds. About 2,000 (36%) were called active. Inconclusive results (about 18%) are left out. Rule as the data show it: active = normalized growth mostly below about 0.91 (no sharp cut-off); inconclusive = no clear call, values can overlap the other calls; inactive = mostly above about 0.92. Some of the results follow.
Test: chemical genetic growth profiling, strain panel (AID 1159580);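 also: tested at 20 µM; growth read once vehicle control cultures reached saturation at 30 °C; 1 = growth at the plate median or of vehicle wells; lower values mean less growth of the strain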
Settings: S. cerevisiae deletion strains, growth OD

Measured: normalized growth

CCOc1ccc(C(=O)c2ccc(O)c(O)c2O)cc1
active: locus YKL160W, strain elf1, active compounds read low 0.9 | locus YLR058C, strain SHM2, active compounds read low 0.631 | locus YLR221C, strain rsa3, active compounds read low 0.887 | locus YLR262C, strain YPT6 (second series), active compounds read low 0.803 | locus YLR268W, strain sec22, active compounds read low 0.84 | locus YLR330W, strain CHS5, active compounds read low 0.884 | locus YLR342W, strain FKS1, active compounds read low 0.891 | locus YLR357W, strain rsc2, active compounds read low 0.691 | locus YLR371W, strain rom2, active compounds read low 0.776 | locus YLR418C, strain cdc73, active compounds read low 0.715 | locus YML016C, strain PPZ1, active compounds read low 0.83 | locus YMR058W, strain fet3, active compounds read low 0.384 | locus YMR205C, strain PFK2, active compounds read low 0.825 | locus YMR223W, strain ubp8, active compounds read low 0.874 | locus YMR231W, strain pep5, active compounds read low 0.9 | locus YMR263W, strain SAP30, active compounds read low 0.884 | locus YNL153C, strain GIM3, active compounds read low 0.853 | locus YNL209W, strain ssb2, active compounds read low 0.76 | locus YNL233W, strain BNI4, active compounds read low 0.866 | locus YNL271C, strain bni1, active compounds read low 0.911 | locus YNL322C, strain KRE1, active compounds read low 0.821 | locus YNR052C, strain pop2, active compounds read low 0.792 | locus YOL147C, strain pex11, active compounds read low 0.84 | locus YOR001W, strain rrp6, active compounds read low 0.867 | locus YOR061W, strain CKA2, active compounds read low 0.852 | locus YOR069W, strain VPS5, active compounds read low 0.88 | locus YOR083W, strain WHI5, active compounds read low 0.887 | locus YOR106W, strain vam3, active compounds read low 0.711 | locus YOR144C, strain elg1, active compounds read low 0.867 | locus YOR265W, strain rbl2, active compounds read low 0.913 | locus YOR290C, strain snf2, active compounds read low 0.67 | locus YPL051W, strain arl3, active compounds read low 0.807 | locus YPL078C, strain atp4, active compounds read low 0.885 | locus YPL106C, strain sse1, active compounds read low 0.839 | locus YPR163C, strain tif3, active compounds read low 0.901 | locus YPR167C, strain met16, active compounds read low 0.897 | strain wtn01, active compounds read low 0.864
inactive: locus YJR075W, strain HOC1, active compounds read low 0.928 | locus YKL009W, strain mrt4, active compounds read low 0.983 | locus YKL068W, active compounds read low 0.97 | locus YKL085W, strain MDH1 (second series), active compounds read low 0.967 | locus YKL085W, strain MDH1, active compounds read low 0.967 | locus YKR001C, strain vps1, active compounds read low 0.916 | locus YKR026C, strain gcn3, active compounds read low 0.941 | locus YKR091W, strain srl3, active compounds read low 0.965 | locus YLL001W, strain dnm1, active compounds read low 0.932 | locus YLL026W, active compounds read low 0.952 | locus YLL041C, strain sdh2, active compounds read low 0.937 | locus YLR027C, strain aat2, active compounds read low 0.947 | locus YLR039C, strain RIC1, active compounds read low 0.777 | locus YLR102C, strain apc9, active compounds read low 0.995 | locus YLR113W, strain HOG1, active compounds read low 0.903 | locus YLR258W, strain gsy2, active compounds read low 0.934 | locus YLR262C, strain YPT6, active compounds read low 0.896 | locus YLR320W, strain mms22, active compounds read low 0.88 | locus YLR370C, strain arc18, active compounds read low 0.95 | locus YLR384C, strain iki3, active compounds read low 0.936 | locus YML032C, strain rad52, active compounds read low 0.994 | locus YML120C, strain ndi1, active compounds read low 0.928 | locus YML124C, strain tub3, active compounds read low 0.967 | locus YMR078C, strain ctf18, active compounds read low 0.965 | locus YMR125W, strain sto1, active compounds read low 0.958 | locus YMR129W, active compounds read low 0.963 | locus YMR307W, strain GAS1, active compounds read low 0.787 | locus YNL067W, strain RPL9B, active compounds read low 0.869 | locus YNL071W, strain lat1, active compounds read low 0.963 | locus YNL183C, strain NPR1, active compounds read low 0.852 | locus YNL248C, strain rpa49, active compounds read low 0.98 | locus YNL250W, strain rad50, active compounds read low 0.981 | locus YNL298W, strain CLA4, active compounds read low 0.941 | locus YNL307C, strain MCK1, active compounds read low 0.951 | locus YNL322C, strain KRE1 (second series), active compounds read low 0.943 | locus YNR049C, strain mso1, active compounds read low 0.954 | locus YOL006C, strain TOP1, active compounds read low 0.656 | locus YOL012C, strain htz1 0.425 | locus YOR070C, strain gyp1, active compounds read low 0.941 | locus YOR080W, strain dia2, active compounds read low 0.954 | locus YOR136W, strain idh2, active compounds read low 0.962 | locus YOR184W, strain ser1, active compounds read low 0.882 | locus YOR231W, strain MKK1, active compounds read low 0.931 | locus YOR270C, strain vph1, active compounds read low 0.81 | locus YOR316C, strain cot1, active compounds read low 0.983 | locus YPL055C, strain LGE1, active compounds read low 0.841 | locus YPL240C, strain hsp82, active compounds read low 0.949 | locus YPL241C, strain CIN2, active compounds read low 0.969 | locus YPL256C, strain CLN2, active compounds read low 0.984 | locus YPR119W, strain clb2, active compounds read low 0.991 | locus YPR141C, strain kar3, active compounds read low 0.964

Reference: PubChem BioAssay AID1159580 (chemical genetic matrix, 2015)
